From PubChem
The entries come from a sample that favours hits as a whole.
Dicer inh – blocks human Dicer maturation of pre-miR-21 | cat-ELCCA pre-miR-21 Dicer processing, chemiluminescence; stronger effect = higher value | z-score at 25 µM | hit rate 6% among 47,000 | AID 1347074; in the data active = z-score above about 3, passing the limit was not always enough;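 note: higher signal means more uncleaved substrate so more Dicer inhibition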
Each line names hits and unclear results; the compound was inactive in the other large screens.

CC(C)Nc1nc(-c2c(F)cccc2Cl)cs1	none
Cc1[nH][nH]c(=O)c1C(c1ccccc1OCc1ccc(F)cc1)c1c(C)[nH][nH]c1=O	none
Cc1onc(-c2c(Cl)cccc2Cl)c1NC(=O)c1c(-c2c(Cl)cccc2Cl)noc1C	none
Cc1c(C)c(C)c(CS/C(N)=N/N)c(C)c1C	none
CSc1ccc(C2N=C(N)Nc3nc4ccccc4n32)cc1 (centres undefined)	none
CCSCCOC(=O)C1=C(C)NC2=C(C(=O)CCC2)C1c1ccccc1OC(C)C (centres undefined)	none
COc1ccc(-c2noc(Cc3ccccc3)n2)cc1OC	none
OCCNCC(O)Cn1c2ccccc2c2ccccc21 (centres undefined)	Dicer inh 4.5
C=CCN1C(=O)C(O)(CC(=O)c2c(C)coc2C)c2ccccc21 (centres undefined)	none
Clc1ccc(-c2nc3ccccc3[nH]2)cc1	none
COCc1[nH]nc2c1C(c1c[nH]c3ccccc13)C(C#N)=C(N)O2 (centres undefined)	none
NC(=O)C1(N2CCCCC2)CCN(C2CC(=O)N(c3cccc(Cl)c3)C2=O)CC1 (centres undefined)	none
C=C1COC(=O)N1c1ccccc1[N+](=O)[O-]	none
CC(C)(C)NC1CC(=O)N(c2ccccc2)C1=O (centres undefined)	none
COC(=O)c1ccc(Cn2cnc3ccccc32)cc1	none
O=C1CCC(=O)N1c1nc2n(n1)C(c1ccccc1)C=C(c1ccccc1)N2 (centres undefined)	none
CN(C)Cc1c(O)ccc2c(=O)c(Oc3ccc4ccccc4c3)c(C(F)(F)F)oc12	none
CCOC(=O)c1sc(N2C(=O)c3oc4ccc(F)cc4c(=O)c3C2c2ccc(F)cc2)nc1C (centres undefined)	none
CC(Oc1ccccc1F)C(=O)Nc1nc2ccc(S(C)(=O)=O)cc2s1 (centres undefined)	none
OCCSc1nc2ccccc2n1Cc1ccccc1	none
CC(C)(C)Nc1nc(C(N)=O)nc(N2CCOCC2)n1	Dicer inh 5.1
COc1ccccc1N=C(N)SCc1ccccc1	Dicer inh 5.9
C/C(=N\NC(=O)c1ccc(C(C)(C)C)cc1)c1ccccc1O	none
O=C(Cn1nnc(-c2cc(Cl)cc(Cl)c2)n1)c1ccc2ccccc2c1	none
COc1ccc(-n2nnnc2/C(=C/N(C)C)C(=O)c2ccc(Cl)cc2)cc1	none
Cc1ccc(S(=O)(=O)n2nc(C)c(Sc3nccn3C)c2C)cc1	none
CCCn1c(NCc2cc(C)ccc2O)nc2ccccc21	none
Cc1cccc(Oc2ccc(N)cn2)c1C	none
Cc1onc(C(=O)NNC(=O)Nc2ccc(Cl)cc2)c1-c1csc(-c2ccccc2)n1	none
Cn1c(-c2ccc(-c3nc4ccccc4[nH]3)cc2)nc2cc(N)ccc21	Dicer inh 4.7
FC(F)(F)c1ccc(-c2nnc(-c3ccc4nccnc4c3)o2)cc1	none
OC1=C(O)c2nc3cc(F)ccc3nc21	Dicer inh 3.12
COc1cccc(C2C(C(=O)OC(C)C)=C(C)Nc3nc4ccccc4n32)c1 (centres undefined)	none
CCN(CC)CCn1c(NCc2ccccc2O)nc2ccccc21	Dicer inh 6.1
CC(C)(C)NNC(=S)Nc1cccc(C(F)(F)F)c1	none
CN1C(=O)CN(C2CCCCC2)C(=O)c2ccccc21	none
Cc1c(C(=O)Nc2ccc(Cl)cc2)cc(-c2ccccc2)n1-c1ccccc1	none
C#CC(O)(c1ccc(OC)cc1)c1ccccc1F (centres undefined)	Dicer inh 4.1
CCOC(=O)c1sc(N/N=C/c2cccs2)c2c1CC(C)(C)CC2=O	none
CC1CN(Cc2c(O)ccc3c(=O)c(Oc4ccc5ccccc5c4)c(C(F)(F)F)oc23)CC(C)O1 (centres undefined)	none
CCOC(=O)c1cc(-c2ccc(Cl)cc2)n(-c2ccccc2)c1C	none
NC(=O)c1nn2c(c1Br)NC(c1ccccc1)CC2C(F)(F)F (centres undefined)	Dicer inh 3.8
CCOc1ccccc1C1C(C#N)=C2N=C(N)c3ccccc3N2C2=C1C(=O)CC(C)(C)C2 (centres undefined)	none
COC(=O)c1sccc1N/N=C(\C#N)S(C)(=O)=O	none
Cc1ccc(-n2c(C)ccc2C)nc1	none
CCOCCOC(=O)C1=C(C)NC2=C(C(=O)CCC2)C1c1ccc(C(=O)OC)cc1 (centres undefined)	Dicer inh 4.8
CS(=O)(=NS(=O)(=O)c1ccc(Cl)cc1)c1ccccc1 (centres undefined)	none
CCN(CC)CCn1c(NCc2ccc(Br)cc2)nc2ccccc21	none
Nc1ccccc1SC1CC(=O)N(c2ccccc2Oc2ccc(Cl)cc2Cl)C1=O (centres undefined)	none
CC(C)C[C@H](NC(=O)[C@@H](O)[C@H](N)Cc1ccccc1)C(=O)O	none
COc1ccc(N=Nc2c(C)[nH]n(-c3ccccc3)c2=O)cc1	none
O=C(O)CCC(=O)Nc1cc2c(cc1Br)OCCO2	none
O=[N+]([O-])c1c(Nc2cccc(C(F)(F)F)c2)ncnc1Nc1cccc(C(F)(F)F)c1	none
CC(C)(C)NCC(O)Cn1c2ccccc2c2ccccc21 (centres undefined)	none
N#C/C(=C\Nc1cc(C(F)(F)F)cc(C(F)(F)F)c1)S(=O)(=O)c1ccc(Cl)cc1	none
O=C(Cn1c(-c2cncs2)nc2ccccc21)Nc1ccc2c(c1)OCCO2	Dicer inh 4.2
CCOC(=O)C1=NN(c2ccc(C)cc2)C2(C)c3cc(OC)c(OC)cc3CCN12 (centres undefined)	none
COc1ccc(/C=C2/SC3(SC(C(C)=O)=NN3c3ccccc3)N(c3ccccc3)C2=O)cc1 (centres undefined)	none
CC(=O)Cn1nc2n(c1=O)-c1ccccc1SC2	none
CCC(=O)Nc1sc(C(=O)OC)c(C)c1C(=O)OC	none
O=[N+]([O-])c1cc(F)ccc1/C=C/N1CCCC1	none
Cc1oc(-c2ccc(Cl)cc2)cc1COC(=O)Nc1ccc(Cl)cc1	none
CCOc1c(N2CC(C)OC(C)C2)c(=O)c1=O (centres undefined)	Dicer inh 6
CSc1nc(CSc2ccc(Cl)cc2)nc(C2CC2)c1C#N	none
COc1ccc(S(=O)(=O)N2CCCN(S(=O)(=O)c3ccc(OC)cc3)CC2)cc1	none
Cc1nc(-c2ccc(NS(=O)(=O)c3ccc(Cl)cc3)cc2)cs1	Dicer inh 5.9
Oc1ccccc1C1=NN2C(C1)c1ccccc1OC2c1cccs1 (centres undefined)	none
NC(=Nc1ccccc1)SCc1ccc([N+](=O)[O-])cc1	none
O=C(CSc1nnc(C2CC2)n1-c1ccc(Cl)cc1)c1ccc(Cl)cc1	none
S=C(N/N=C/c1[nH]ncc1Br)Nc1ccccc1	Dicer inh 4.2
CC(C)C(=O)N(c1ccc2oc(=O)sc2c1)S(=O)(=O)c1ccc(F)cc1	none
c1ccc(C2CN(Cc3ccco3)C(c3ccccc3)O2)cc1 (centres undefined)	Dicer inh 3.5
CC1C(c2ccccc2)OCCN1CN1C(=O)c2ccccc2C1=O (centres undefined)	Dicer inh 3.7
N=c1scc(-c2ccccc2)n1-c1ccc(Cl)cc1Cl	none
Cc1cc(C)cc(Oc2c(C(F)(F)F)oc3c(CN(C)C)c(O)ccc3c2=O)c1	none
CC(CO)NC(=O)OCC1c2ccccc2-c2ccccc21 (centres undefined)	none
CCOC(=O)Cn1c(=O)n(-c2ccc(Cl)cc2)c(=O)c2cc(-c3ccccc3)sc21	none
CCc1sc(C(C)(C)C)cc1NC(=O)C(Cl)Cl	none
Clc1ccccc1CN1CCN(CC2CC3C=CC2C3)CC1 (centres undefined)	none
Brc1cn[nH]c1/C=N/Nc1nc(-c2ccccc2)cs1	Dicer inh 3.2
CSc1sc(C(=O)N/N=C/c2c(Cl)cccc2Cl)cc1S(=O)(=O)C(C)C	none
O=S(=O)(c1ccccc1)n1ccc(-c2cnc3cc(Cl)c(Cl)cc3n2)c1	none
CC(=O)N1N=C(c2cc(C)ccc2[N+](=O)[O-])OC1c1ccc(N(C)C)cc1 (centres undefined)	none
C/S(=N/C(=O)Nc1ccc(Cl)cc1)c1ccc(OC(=O)c2ccc(Cl)cc2)cc1 (centres undefined)	none
COc1ccc(/C=C/c2nc3n(n2)C=COc2ccccc2-3)cc1	none
CCOC(=O)c1ncn(Cc2ccccc2)c1N	Dicer inh 3.4
COC(=O)c1scc(S(=O)(=O)c2ccc(Cl)cc2)c1N	none
